The results in this text go back to PubChem BioAssay (EPA / NIEHS).

Values joined by “and” are separate entries in the source; they are usually repeats but may differ in a detail not shown here. Identical values can stand only once. Results filed as inconclusive are left out. Some structures have more than one record in an assay (separate samples or runs), and their calls can disagree. Active and inactive are the calls of the source. How the source made its calls, unless noted: active means hit-call score of the fitted dose curve at least 0.9, where 1 is the maximum; inactive means score below 0.9.

Assay [1] can be described thus: BSK_4H_Eotaxin3: BioMAP Diversity Plus: 4H Assay for Eotaxin 3 Biomarker Activity (AID 2283000).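 On outcome: CCL26 protein level quantified by ELISA in parallel with SRB cytotoxicity check.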 The following applies: primary human endothelial cells (HUVEC); actives raise or lower the signal. Put shortly: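 Chemicals were added to human umbilical vein endothelium cultures, and Eotaxin-3 was quantified by ELISA at 24 h. Values were derived by bidirectional fitting with DMSO serving as negative control and activity baseline.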

Assay [2] addresses human Retinoic Acid Receptor beta (RARb), RARB (gene 5915) (UniProt P10826). Nature of the assay: ATG_RARb_TRANS: Attagene TRANS-FACTORIAL HepG2 Assay for human Retinoic Acid Receptor beta (AID 2283004; active means hit-call score of the fitted dose curve at least 0.9, where 1 is the maximum). Put shortly: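 Transient transfection of HepG2 with multiple reporter units → chemical dosing, 24 h → total RNA isolation → RT with oligo(dT) → reporter-specific PCR, 6-FAM primer extension, HpaI digest → capillary electrophoresis. Positive direction vs DMSO control.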

Assay [3] can be described thus: BSK_3C_Proliferation: Cell Proliferation Assessment in the BioMAP Diversity Plus: 3C Assay (AID 2283006).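 On AC50: potency may reflect either rise or fall in cell number versus DMSO.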 Conditions: primary human endothelial cells (HUVEC). An outline of the steps: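 Human umbilical vein endothelial cells were grown sub-confluent and exposed to chemical for 48 h, then fixed with 10% TCA and stained with 0.1% sulforhodamine B; absorbance at 560 nm gave relative cell number, fitted bidirectionally against DMSO baseline.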

In assay [4] the target is Peroxisome proliferator-activated receptor gamma (Homo sapiens) (UniProt P37231). Nature of the assay: ATG_PPARg_TRANS: Attagene TRANS-FACTORIAL HepG2 Assay for human Peroxisome Proliferator-activated Receptor-gamma (PPARg) (AID 2283007; active means hit-call score of the fitted dose curve at least 0.9, where 1 is the maximum). Put shortly: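 Chimeric NR-Gal4 transactivation is measured in transiently transfected HepG2 cells by reporter mRNA induction at 24 h. Detection uses RT-PCR with fluorescent labelling and capillary electrophoresis; DMSO defines baseline.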
Sequence of Peroxisome proliferator-activated receptor gamma (Homo sapiens) (P37231 whole entry, looked up, the tested form may be a part): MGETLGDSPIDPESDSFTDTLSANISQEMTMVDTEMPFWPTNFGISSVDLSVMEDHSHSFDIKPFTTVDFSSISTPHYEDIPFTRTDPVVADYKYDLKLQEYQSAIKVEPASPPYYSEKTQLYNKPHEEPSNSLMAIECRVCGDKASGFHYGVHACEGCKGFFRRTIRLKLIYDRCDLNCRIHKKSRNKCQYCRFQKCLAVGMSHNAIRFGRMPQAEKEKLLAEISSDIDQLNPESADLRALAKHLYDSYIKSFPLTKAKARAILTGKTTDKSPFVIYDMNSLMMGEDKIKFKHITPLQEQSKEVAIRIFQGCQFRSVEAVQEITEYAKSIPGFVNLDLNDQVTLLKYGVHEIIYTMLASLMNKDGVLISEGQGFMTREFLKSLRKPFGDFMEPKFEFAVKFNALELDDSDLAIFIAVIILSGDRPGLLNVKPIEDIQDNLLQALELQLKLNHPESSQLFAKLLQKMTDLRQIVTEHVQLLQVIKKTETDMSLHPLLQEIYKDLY

In assay [5] the target is Nuclear receptor subfamily 1 group I member 2 (Homo sapiens) (UniProt O75469). Kind of assay: ATG_PXR_TRANS: Attagene TRANS-FACTORIAL HepG2 Assay for human Pregnane X Receptor (PXR) (AID 2283008; active means hit-call score of the fitted dose curve at least 0.9, where 1 is the maximum). Put shortly: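 HepG2 cells transiently transfected with GAL4-UAS reporter units and PXR-Gal4 chimera, exposed 24 h. Reporter mRNA quantified by RT-PCR, fluorescent labelling, HpaI digestion and capillary electrophoresis; gain of signal vs DMSO.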
Sequence of Nuclear receptor subfamily 1 group I member 2 (Homo sapiens) (O75469 whole entry, looked up, the tested form may be a part): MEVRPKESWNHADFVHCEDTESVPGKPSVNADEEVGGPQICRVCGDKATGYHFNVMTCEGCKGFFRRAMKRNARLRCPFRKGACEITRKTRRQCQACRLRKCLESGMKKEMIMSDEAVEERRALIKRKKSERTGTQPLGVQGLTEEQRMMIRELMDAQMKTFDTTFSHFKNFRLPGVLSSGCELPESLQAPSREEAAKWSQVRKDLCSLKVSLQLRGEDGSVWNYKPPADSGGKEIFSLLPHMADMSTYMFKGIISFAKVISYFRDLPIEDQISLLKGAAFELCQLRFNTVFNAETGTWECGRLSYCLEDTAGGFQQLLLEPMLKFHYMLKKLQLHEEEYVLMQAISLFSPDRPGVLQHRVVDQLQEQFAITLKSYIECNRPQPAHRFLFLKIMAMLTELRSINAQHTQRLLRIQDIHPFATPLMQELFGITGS

In assay [6] the target is human Retinoic Acid Receptor gamma (RARg), RARG (gene 5916) (UniProt P13631). Kind of assay: ATG_RARg_TRANS: Attagene TRANS-FACTORIAL HepG2 Assay for human Retinoic Acid Receptor gamma (RARg) (AID 2283009; active means hit-call score of the fitted dose curve at least 0.9, where 1 is the maximum). An outline of the steps: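 HepG2 cells transiently transfected with multiplexed reporter units expressing chimeric RARg-GAL4 and GAL4-UAS-driven reporters; 24 h compound exposure. Reporter mRNA quantified by RT-PCR with fluorescent labelling and capillary electrophoresis; gain-of-signal fitted relative to DMSO baseline.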
Sequence of human Retinoic Acid Receptor gamma (RARg), RARG (gene 5916) (P13631 whole entry, looked up, the tested form may be a part): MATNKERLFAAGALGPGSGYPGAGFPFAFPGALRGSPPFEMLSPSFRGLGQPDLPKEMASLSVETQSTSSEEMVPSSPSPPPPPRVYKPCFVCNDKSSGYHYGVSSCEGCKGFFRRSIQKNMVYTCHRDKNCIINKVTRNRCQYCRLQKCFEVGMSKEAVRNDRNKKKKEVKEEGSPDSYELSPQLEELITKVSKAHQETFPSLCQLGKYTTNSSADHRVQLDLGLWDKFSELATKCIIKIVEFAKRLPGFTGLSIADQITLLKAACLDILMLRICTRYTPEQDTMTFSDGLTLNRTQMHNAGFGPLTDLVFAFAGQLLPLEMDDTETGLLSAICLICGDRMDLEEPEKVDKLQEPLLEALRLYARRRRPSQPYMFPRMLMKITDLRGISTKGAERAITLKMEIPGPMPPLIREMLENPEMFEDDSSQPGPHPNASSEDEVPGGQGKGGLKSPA

The target of assay [7] is Retinoic acid receptor RXR-alpha (Homo sapiens) (UniProt P19793). Nature of the assay: ATG_RXRa_TRANS: Attagene TRANS-FACTORIAL HepG2 Assay for human Retinoid X Receptor alpha (RXRa) (AID 2283012; active means hit-call score of the fitted dose curve at least 0.9, where 1 is the maximum). An outline of the steps: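 HepG2 cells transiently transfected with multiplexed GAL4-UAS reporter units and chimeric NR-GAL4 fusions, dosed 24 h. Reporter mRNA measured by RT-PCR, FAM labelling, HpaI digestion and capillary electrophoresis; gain-of-signal fitted relative to DMSO baseline.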
Sequence of Retinoic acid receptor RXR-alpha (Homo sapiens) (P19793 whole entry, looked up, the tested form may be a part): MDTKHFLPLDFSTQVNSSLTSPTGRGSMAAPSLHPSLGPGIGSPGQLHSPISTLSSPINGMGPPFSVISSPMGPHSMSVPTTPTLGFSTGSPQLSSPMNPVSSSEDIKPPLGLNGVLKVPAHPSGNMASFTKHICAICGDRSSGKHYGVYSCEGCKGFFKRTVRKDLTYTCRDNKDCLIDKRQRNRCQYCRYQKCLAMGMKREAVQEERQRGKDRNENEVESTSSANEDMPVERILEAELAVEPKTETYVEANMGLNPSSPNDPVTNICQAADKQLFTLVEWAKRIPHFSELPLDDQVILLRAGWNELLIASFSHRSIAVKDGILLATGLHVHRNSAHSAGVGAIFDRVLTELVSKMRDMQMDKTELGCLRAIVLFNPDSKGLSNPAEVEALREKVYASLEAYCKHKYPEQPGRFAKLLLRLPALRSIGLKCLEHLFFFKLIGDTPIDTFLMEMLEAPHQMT

Read-out in assay [8]: E-selectin (Homo sapiens) (UniProt P16581)
Nature of the assay: BSK_3C_Eselectin: BioMAP Diversity Plus: 3C Assay for Eselectin Biomarker Activity (AID 2283015).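 Further: cell surface E-selectin protein quantified by ELISA 24 h after dosing.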 The following applies: primary human endothelial cells (HUVEC); actives raise or lower the signal. An outline of the steps:
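ELISA read-out of E-selectin on endothelial monolayers after 24 h chemical treatment. Human umbilical vein primary cells served as the system, with DMSO defining baseline activity for bidirectional fitting.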

Read-out in assay [9]: Interleukin-1 alpha (IL1a), IL1A (gene 3552)
Nature of the assay: BSK_BE3C_IL1a: BioMAP Diversity Plus: BE3C Assay for Interleukin-1 alpha (IL1a) Biomarker Activity (AID 2283016). Conditions: primary human bronchial epithelial cells; actives raise or lower the signal. An outline of the steps: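 Human primary bronchial epithelial cells (BE3C system) were dosed with compound and IL-1a measured by ELISA 24 h later. Activity was fitted bidirectionally against DMSO baseline; cytotoxicity was tracked in parallel cultures by SRB total-protein staining.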

Read-out in assay [10]: Monocyte Chemoattractant Protein-1 (MCP1), CCL2 (gene 6347)
Nature of the assay: BSK_3C_MCP1: BioMAP Diversity Plus: 3C Assay for Monocyte Chemoattractant Protein-1 (MCP1) Biomarker Activity (AID 2283017). Conditions: primary human endothelial cells (HUVEC); actives raise or lower the signal. An outline of the steps:
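ELISA read-out of MCP-1 from human umbilical vein endothelial cell cultures harvested 24 h post-dosing. Gain or loss of signal was fitted relative to DMSO.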

Read-out in assay [11]: Monocyte Chemoattractant Protein-1 (MCP1), CCL2 (gene 6347)
Nature of the assay: BSK_4H_MCP1: BioMAP Diversity Plus: 4H Assay for Monocyte Chemoattractant Protein-1 (MCP1) Biomarker Activity (AID 2283018). Conditions: primary human endothelial cells (HUVEC); actives raise or lower the signal. Put shortly:
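Human umbilical vein endothelial cells (4H system) dosed with chemical; MCP-1 measured by ELISA 24 h after dosing. Bidirectional curve fitting against DMSO negative control as baseline; parallel SRB total-protein staining tracks overt cytotoxicity.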

Read-out in assay [12]: Human Leukocyte Antigen - DR isotype (HLADR), HLA-DRA (gene 3122)
Nature of the assay: BSK_3C_HLADR: BioMAP Diversity Plus: 3C Assay for Human Leukocyte Antigen - DR isotype (HLADR) Biomarker Activity (AID 2283019). Conditions: primary human endothelial cells (HUVEC); actives raise or lower the signal. Put shortly: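 ELISA readout of surface HLA-DR on human umbilical vein endothelium, taken 24 h after chemical treatment. Gain- and loss-of-signal were both fitted relative to DMSO.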

Read-out in assay [13]: Intercellular Adhesion Molecule 1 (ICAM1), ICAM1 (gene 3383)
Nature of the assay: BSK_3C_ICAM1: BioMAP Diversity Plus: 3C Assay for Intercellular Adhesion Molecule 1 (ICAM1) Biomarker Activity (AID 2283003). Conditions: primary human endothelial cells (HUVEC); actives raise or lower the signal. Put shortly:
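Primary human umbilical vein endothelial cells in the BioMAP 3C system were exposed to chemicals for 24 h, then ICAM-1 was quantified by ELISA. Activity was fitted bidirectionally against the DMSO negative control baseline.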

For assay [14], the target named is Retinoic acid receptor alpha (Homo sapiens) (UniProt P10276). Kind of assay: ATG_RARa_TRANS: Attagene TRANS-FACTORIAL HepG2 Assay for human Retinoic Acid Receptor alpha (RARa) (AID 2283005; active means hit-call score of the fitted dose curve at least 0.9, where 1 is the maximum). An outline of the steps:
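HepG2 transiently transfected with multiplex GAL4-UAS reporter units including a human RARa–GAL4 chimera; 24 h compound exposure. Reporter mRNA quantified by RT-PCR, 6-FAM labeling and capillary electrophoresis; gain of signal versus DMSO.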

Assay [15] concerns the target human RAR-related Orphan Receptor beta (RORb), RORB (gene 6096) (UniProt Q92753). Kind of assay: ATG_RORb_TRANS: Attagene TRANS-FACTORIAL HepG2 Assay for human RAR-related Orphan Receptor beta (RORb) (AID 2283010; active means hit-call score of the fitted dose curve at least 0.9, where 1 is the maximum). An outline of the steps:
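HepG2 cells were transiently transfected with multiplexed GAL4-UAS reporter units expressing chimeric nuclear receptor–GAL4 proteins, then dosed for 24 h. Reporter mRNA was quantified by RT-PCR with fluorescent labelling and capillary electrophoresis; gain of signal was fitted relative to DMSO.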

Assay [16] concerns the target human RAR-related Orphan Receptor gamma (RORg), RORC (gene 6097) (UniProt P51449). Nature of the assay: ATG_RORg_TRANS: Attagene TRANS-FACTORIAL HepG2 Assay for human RAR-related Orphan Receptor gamma (RORg) (AID 2283011; active means hit-call score of the fitted dose curve at least 0.9, where 1 is the maximum). An outline of the steps:
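First, HepG2 liver cells were transfected with GAL4-UAS-driven reporter constructs and the RORg-Gal4 fusion. Next, they were treated with chemical for 24 h. Finally, reporter mRNA was quantified by RT-PCR and capillary electrophoresis, with upward activity fitted against DMSO.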

The target in assay [17] is human Retinoid X Receptor beta (RXRb), RXRB (gene 6257) (UniProt P28702). Nature of the assay: ATG_RXRb_TRANS: Attagene TRANS-FACTORIAL HepG2 Assay for human Retinoid X Receptor beta (RXRb) (AID 2283013; active means hit-call score of the fitted dose curve at least 0.9, where 1 is the maximum). An outline of the steps:
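HepG2 cells transiently transfected with multiplexed reporter units driven by GAL4-UAS and exogenous chimeric NR-Gal4 proteins; treated 24 h. Reporter mRNA measured by RT-PCR, 6-FAM labelling and capillary electrophoresis; gain-of-signal fitted versus DMSO baseline.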

In assay [18] the target is human Peroxisome Proliferator-activated Receptor delta (PPARd), PPARD (gene 5467) (UniProt Q03181). Nature of the assay: ATG_PPARd_TRANS: Attagene TRANS-FACTORIAL HepG2 Assay for human Peroxisome Proliferator-activated Receptor delta (PPARd) (AID 2283002; active means hit-call score of the fitted dose curve at least 0.9, where 1 is the maximum). Put shortly: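 Fluorescence from capillary electrophoresis of labelled RT-PCR reporter fragments gives the signal; DMSO sets baseline. Cells: HepG2 transiently carrying GAL4-UAS reporter units plus chimeric nuclear receptor-Gal4 proteins, exposed to chemicals for 24 h.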

Assay [19] has as its target human Peroxisome Proliferator-activated Receptor alpha (PPARa), PPARA (gene 5465) (UniProt Q07869). Kind of assay: ATG_PPARa_TRANS: Attagene TRANS-FACTORIAL HepG2 Assay for human Peroxisome Proliferator-activated Receptor alpha (PPARa) (AID 2283001; active means hit-call score of the fitted dose curve at least 0.9, where 1 is the maximum). Put shortly:
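Measures transcriptional activity of an exogenous chimeric PPARa-Gal4 protein in transiently transfected HepG2 cells after 24 h dosing. Reporter mRNA quantified via RT-PCR and capillary electrophoresis; DMSO served as negative control.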

Assay [20] addresses human Thyroid Receptor alpha (THRa1), THRA (gene 7067) (UniProt P10827). Kind of assay: ATG_THRa1_TRANS: Attagene TRANS-FACTORIAL HepG2 Assay for human Thyroid Receptor alpha (THRa1) (AID 2283014; active means hit-call score of the fitted dose curve at least 0.9, where 1 is the maximum). An outline of the steps: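 Reporter transcript induction, read by capillary electrophoresis of 6-FAM-labelled RT-PCR products, reflects activity of a transfected THRa1-Gal4 fusion in HepG2 liver cells. Cells were dosed for 24 h; activity was fitted in the positive direction against DMSO.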

Sequence of Retinoic acid receptor alpha (Homo sapiens) (P10276 whole entry, looked up, the tested form may be a part): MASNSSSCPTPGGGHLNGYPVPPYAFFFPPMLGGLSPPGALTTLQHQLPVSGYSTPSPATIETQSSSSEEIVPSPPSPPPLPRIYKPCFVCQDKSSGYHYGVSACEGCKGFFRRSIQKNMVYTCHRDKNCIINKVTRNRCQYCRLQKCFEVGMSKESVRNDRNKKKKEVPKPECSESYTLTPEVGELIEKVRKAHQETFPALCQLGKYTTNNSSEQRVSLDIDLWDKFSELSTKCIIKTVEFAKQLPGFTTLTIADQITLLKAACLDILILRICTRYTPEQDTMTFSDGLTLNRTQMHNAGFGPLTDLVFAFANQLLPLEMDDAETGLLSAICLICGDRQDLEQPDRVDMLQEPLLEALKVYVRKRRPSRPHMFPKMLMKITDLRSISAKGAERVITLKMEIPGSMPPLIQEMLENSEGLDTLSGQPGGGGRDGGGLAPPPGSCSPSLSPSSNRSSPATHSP
Sequence of human RAR-related Orphan Receptor gamma (RORg), RORC (gene 6097) (P51449 whole entry, looked up, the tested form may be a part): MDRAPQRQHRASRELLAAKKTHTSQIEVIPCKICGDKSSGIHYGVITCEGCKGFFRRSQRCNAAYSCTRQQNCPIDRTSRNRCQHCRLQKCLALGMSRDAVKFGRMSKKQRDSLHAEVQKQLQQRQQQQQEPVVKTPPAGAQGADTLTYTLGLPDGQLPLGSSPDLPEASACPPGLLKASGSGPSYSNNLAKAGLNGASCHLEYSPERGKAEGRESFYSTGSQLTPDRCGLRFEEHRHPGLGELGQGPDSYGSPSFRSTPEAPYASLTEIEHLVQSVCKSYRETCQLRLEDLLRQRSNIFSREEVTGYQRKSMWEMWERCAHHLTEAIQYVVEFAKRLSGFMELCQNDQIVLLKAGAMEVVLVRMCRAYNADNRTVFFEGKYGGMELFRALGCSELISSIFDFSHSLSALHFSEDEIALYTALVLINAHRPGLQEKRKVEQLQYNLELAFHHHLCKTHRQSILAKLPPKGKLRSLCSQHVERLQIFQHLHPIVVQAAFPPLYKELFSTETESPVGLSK
Sequence of human Retinoic Acid Receptor beta (RARb), RARB (gene 5915) (P10826 whole entry, looked up): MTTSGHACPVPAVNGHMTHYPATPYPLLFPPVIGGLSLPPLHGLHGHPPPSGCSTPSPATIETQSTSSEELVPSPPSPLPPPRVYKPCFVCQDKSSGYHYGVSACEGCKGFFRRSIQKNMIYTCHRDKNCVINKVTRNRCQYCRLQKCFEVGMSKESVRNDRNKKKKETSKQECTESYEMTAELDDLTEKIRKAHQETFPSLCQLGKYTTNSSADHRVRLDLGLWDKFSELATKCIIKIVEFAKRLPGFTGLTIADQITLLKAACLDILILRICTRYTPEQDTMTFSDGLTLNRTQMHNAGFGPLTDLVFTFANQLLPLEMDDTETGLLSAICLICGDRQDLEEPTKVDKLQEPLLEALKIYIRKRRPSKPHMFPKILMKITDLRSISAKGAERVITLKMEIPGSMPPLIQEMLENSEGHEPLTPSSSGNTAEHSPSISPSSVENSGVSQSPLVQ
Sequence of human Retinoid X Receptor beta (RXRb), RXRB (gene 6257) (P28702 whole entry, looked up, the tested form may be a part): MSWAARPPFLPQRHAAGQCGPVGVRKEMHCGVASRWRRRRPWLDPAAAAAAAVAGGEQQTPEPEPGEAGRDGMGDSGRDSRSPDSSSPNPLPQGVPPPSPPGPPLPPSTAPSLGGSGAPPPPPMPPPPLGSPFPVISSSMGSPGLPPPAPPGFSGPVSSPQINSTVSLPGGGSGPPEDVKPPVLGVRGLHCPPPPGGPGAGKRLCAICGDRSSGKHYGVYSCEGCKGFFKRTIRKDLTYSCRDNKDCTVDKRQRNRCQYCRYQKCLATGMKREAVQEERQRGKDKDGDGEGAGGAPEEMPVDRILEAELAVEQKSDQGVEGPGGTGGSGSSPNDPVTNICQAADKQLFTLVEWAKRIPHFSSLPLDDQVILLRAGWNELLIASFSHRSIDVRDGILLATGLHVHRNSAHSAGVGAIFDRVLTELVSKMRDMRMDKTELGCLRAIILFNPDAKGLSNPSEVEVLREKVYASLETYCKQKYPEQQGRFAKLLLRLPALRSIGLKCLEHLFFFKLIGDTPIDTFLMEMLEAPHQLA
Sequence of human RAR-related Orphan Receptor beta (RORb), RORB (gene 6096) (Q92753 whole entry, looked up, the tested form may be a part): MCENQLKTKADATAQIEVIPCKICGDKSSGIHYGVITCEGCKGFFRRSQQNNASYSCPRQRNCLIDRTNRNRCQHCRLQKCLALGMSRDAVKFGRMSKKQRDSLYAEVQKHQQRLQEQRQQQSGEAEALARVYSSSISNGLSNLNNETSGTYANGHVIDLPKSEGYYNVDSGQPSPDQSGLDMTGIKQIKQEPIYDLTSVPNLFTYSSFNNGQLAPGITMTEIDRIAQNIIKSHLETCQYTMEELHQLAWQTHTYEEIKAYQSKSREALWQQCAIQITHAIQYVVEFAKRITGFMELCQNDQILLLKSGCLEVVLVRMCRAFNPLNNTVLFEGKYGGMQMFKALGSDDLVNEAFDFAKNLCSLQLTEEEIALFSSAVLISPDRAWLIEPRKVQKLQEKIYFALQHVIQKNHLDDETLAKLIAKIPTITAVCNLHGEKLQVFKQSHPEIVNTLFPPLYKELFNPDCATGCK
Sequence of E-selectin (Homo sapiens) (P16581 whole entry, looked up): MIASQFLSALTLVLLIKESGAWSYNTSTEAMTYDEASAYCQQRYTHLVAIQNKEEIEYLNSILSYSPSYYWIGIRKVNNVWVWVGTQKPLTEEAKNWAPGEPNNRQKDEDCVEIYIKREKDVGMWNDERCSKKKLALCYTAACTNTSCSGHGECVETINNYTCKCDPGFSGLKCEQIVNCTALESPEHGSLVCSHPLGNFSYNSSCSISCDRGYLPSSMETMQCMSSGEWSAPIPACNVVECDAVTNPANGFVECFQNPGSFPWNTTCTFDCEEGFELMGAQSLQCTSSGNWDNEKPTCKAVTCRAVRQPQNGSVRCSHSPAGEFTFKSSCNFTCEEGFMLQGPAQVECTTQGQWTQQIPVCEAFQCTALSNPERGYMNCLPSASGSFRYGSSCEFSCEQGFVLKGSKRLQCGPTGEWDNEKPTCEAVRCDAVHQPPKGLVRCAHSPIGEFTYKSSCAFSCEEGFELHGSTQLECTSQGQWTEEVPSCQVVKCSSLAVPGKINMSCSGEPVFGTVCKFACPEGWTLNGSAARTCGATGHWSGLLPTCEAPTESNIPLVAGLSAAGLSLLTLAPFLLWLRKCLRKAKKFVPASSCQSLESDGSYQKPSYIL

In general, AC50 refers to the concentration giving half of the maximal activity seen. Take `CCCCC1C(=O)N(c2ccccc2)N(c2ccccc2)C1=O`: the result in assay [1], in assay [2], in [3], in assay [6], in assay [7] and in assay [8] was inactive. Also, the result in assay [9], in assay [10], in assay [11] and in assay [12] was inactive. Also, the AC50 in assay [4] was 22.6 µM (active); in assay [5], 1.01 µM (active).
Regarding `Nc1ccc(C(=O)O)cc1`, the outcome in assay [1], in assay [13], in assay [2], in assay [14], in assay [3] and in assay [6] was inactive. The compound was classed as inactive in [15], in [16], in assay [8], in assay [9], in [10] and in assay [11]. The outcome in assay [12] was inactive.
With `Fc1ccc(Br)cc1`, the result in [1], in assay [2], in [14], in assay [3], in assay [5] and in assay [6] was inactive. Moreover, the result in [16], in assay [7], in [8], in assay [9], in [10] and in assay [11] was inactive. Moreover, the outcome in assay [12] was inactive. In assay [17], the AC50 was 156 µM (active).
With `CC1=CC=C(C(C)C)CC1`, the result in assay [1], in assay [3], in assay [4], in assay [5], in assay [7] and in [17] was inactive. The result in assay [8], in [9], in assay [10], in [11] and in assay [12] was inactive.
`C[N+](C)(C)CCCNS(=O)(=O)C(F)(F)C(F)(F)C(F)(F)C(F)(F)C(F)(F)C(F)(F)C(F)(F)C(F)(F)F`: the AC50 in assay [1] was 39 µM (active) and 45.1 µM (active); in [3], 43.4 µM (active) and 42.7 µM (active); in assay [9] it was 14.3 µM (active); in assay [10], 30 µM (active). Moreover, the compound was called inactive in assay [4], in assay [5], in [6], in assay [7], in [8] and in [9]. For the same compound, the result in assay [10], in assay [11] and in assay [12] was inactive.
In the case of `O=C(O)C(F)(F)C(F)(F)C(F)(F)C(F)(F)C(=O)O`, the outcome in assay [1], in [3], in [4], in assay [5], in [6] and in assay [15] was inactive. In addition, the compound was called inactive in assay [16], in assay [7], in [8], in [9], in assay [10] and in assay [11]. Besides, the result in [12] was inactive.
On to `Cc1c(O)cccc1O`, for which the result in assay [1], in assay [3], in assay [4], in assay [5], in assay [15] and in assay [8] was inactive. The outcome in assay [9], in assay [10], in [11] and in [12] was inactive.
Turning to `C=CC(=O)NC(C)(C)C`, the result in [1], in [3], in assay [5], in assay [17], in assay [8] and in assay [9] was inactive. The result in assay [10], in assay [11] and in assay [12] was inactive.
In the case of `COC(OC)(C(=O)c1ccccc1)c1ccccc1`, the outcome in assay [1], in assay [18], in assay [3], in assay [4], in [6] and in assay [7] was inactive. Besides, the compound was called inactive in assay [17], in [8], in assay [9], in [10] and in assay [12]. Moreover, the AC50 in [5] was 0.52 µM (active); in assay [11], 0.016 µM (active).
Consider `CC(=O)OC1CCCCC1C(C)(C)C` (centres undefined), for which the call in assay [19], in assay [18], in assay [2], in [14], in [4] and in assay [5] was inactive. Also, the call in assay [6], in assay [15], in [7] and in assay [20] was inactive. In addition, in [17], the AC50 was 58.9 µM (active).
